UGM FP inh = blocks M. tuberculosis UGM enzyme. P9WIQ1. purified UGM, fluorescence polarization probe displacement. inhibition, % at 10 µM. 320,000 compounds, 0.06% hits; in the data active = inhibition above about 10%, passing the limit was not always enough
CCHF vOTU inh-1 = CCHFV vOTU protease inhibition | Pep-AMC fluorescence | inhibition, % at 11.5 µM | 370,000 compounds, 0.55% hits; note: 0% = vehicle wells with enzyme and 100% = no enzyme wells
Rv3671c protease = Rv3671c (M. tuberculosis) protease inhibition; inhibition, % at 5.96 µM; AID 2606; P9WHR9; 320,000 compounds, 0.048% hits; in the data active = inhibition above about 38%;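 note: extracellular domain of Rv3671c used as enzyme; 0% = enzyme with DMSO and 100% = no enzyme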
RecA splice inh = Mtb RecA intein splicing inhibition | P9WHJ3 | 290,000 compounds, 0.75% hits | cell-free RecA intein splicing, fluorescence | AID 2221 | inhibition, % (no concentration beside the values); in the data active = inhibition above about 30%;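 note: 0% = vehicle wells and 100% = reference inhibitor control wells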
Mtb bLac sens = beta-lactam sensitization of Mtb H37Rv. M. tuberculosis H37Rv growth with meropenem, percent inhibition. inhibition, % at 25 µM. 330,000 compounds, 0.27% hits; call rule not given here;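 note: growth measured after seven days incubation then overnight dye step; 0% = bacteria only wells and 100% = bacteria with antibiotic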
CCHF vOTU inh-2 = confirmation of CCHF virus vOTU protease inhibitors; shares compounds with CCHF vOTU inh-1; Recombinant CCHFV vOTU, Pep-AMC fluorescence; inhibition, % at 11.5 µM; 1,900 compounds, 17% hits; AID 686976
Starred values were filed as active, the others as inactive; x = no result shown; ! = not active in a repeat. Rows were chosen to be rich in hits. Some 1.2% of all compounds tested hit in one or more screens of this group. Cut-off read from the data, not from the text of the source, unless noted: active = inhibition above about 30%; inactive = the rest.

SMILES	UGM FP inh	CCHF vOTU inh-1	Rv3671c protease	RecA splice inh	Mtb bLac sens	CCHF vOTU inh-2
Cc1ccc(-c2csc(NC(=O)CSc3nc(C)cc(=O)[nH]3)n2)cc1	1	5	-3	5	-4	x
CCOC(=O)Cn1cc(CN2CCS(=O)(=O)N(Cc3ccccc3)C(C(=O)OC)C2)nn1 (stereo unspecified)	x	-2	x	x	x	x
O=C(NCCc1ccccc1)OCc1cn(Cc2ccccc2C(F)(F)F)nn1	x	-3	x	x	x	x
CCc1ccc2c(c1)C(C)=CC(C)(C)N2	-1	3	6	1	-6	x
COc1ccc(-c2cc(C(=O)O)c3c(C)nn(-c4ccccn4)c3n2)cc1	x	-68	4	-5	8	x
Cc1sc2ncnc(Sc3ccccc3C(=O)O)c2c1C	-1	10	-3	-3	-8	x
CN(CCOC(=O)c1cc2ccccc2o1)C1CN(Cc2cn(Cc3ccccc3C(F)(F)F)nn2)S(=O)(=O)C1 (stereo unspecified)	x	16	x	x	x	x
COc1cc(F)cc(-c2ccc3c(c2)c(-c2cccs2)c(-c2cc(OC)cc(OC)c2)n3C)c1	-3	4	0	x	2	x
COc1ccc(N(C(=O)c2ccco2)C(C(=O)NC2CCCCC2)c2cccs2)cc1OC (stereo unspecified)	0	6	-5	3	-7	x
CCN(CC)c1cc(Cl)c2nonc2c1N	-1	-1	-2	3	0	x
Cc1cc(/C=N\NC(=O)CC(=O)NC2CCCCC2)c(C)n1-c1cccc(Cl)c1Cl	2	8	-7	6	6	x
Cc1ccc2c(c1)C(=O)C(=O)N2c1ccc(C(F)(F)F)cc1	-2	30*	-4	x	-3	-9
Oc1[nH]c2ccccc2c1N=Nc1ccc(F)cc1	0	4	-12	-1	8	x
Cc1cc[n+](-c2[nH]c(=O)sc2/C=N/NC([S-])=Nc2ccccc2)cc1C	x	17	-10	-2	-4	x
COC(=O)[C@]12CCCCC=C1N(Cc1ccc(OC)cc1)C(=O)[C@@H]2CC(=O)NCC12CC3CC(CC(C3)C1)C2	x	9	x	x	x	x
CCCCC[C@@H](C)N1C[C@@H](COCc2ccccc2)Oc2cc(N3CC[C@@H](N(C)C)C3)ccc2S1(=O)=O	x	35*	x	x	x	2
CCOC(=O)c1c(C)oc2c1c(C=NCC1CCCO1)c(O)c1ccccc12 (stereo unspecified)	x	35*	x	21	x	53*
CCCn1nc(NS(=O)(=O)c2cccc3nonc23)c2cc3cc(C)ccc3nc21	-1	14	4	1	6	x
CC(C)C(=O)NC(c1cccs1)c1cc([N+](=O)[O-])c2cccnc2c1O (stereo unspecified)	-3	x	5	1	-4	x
C/C=C/COC(=O)c1[nH]c2c(c1C)C(=O)CC(c1ccco1)C2 (stereo unspecified)	0	30*	-10	1	-3	-17
CCCn1nc(NS(=O)(=O)c2cccc3nonc23)c2cc3cccc(C)c3nc21	2	42*	9	11	-4	15
CCn1c(=O)c(C(=O)CN(C)CC(=O)Nc2cccc(F)c2)c(N)n(Cc2ccccc2)c1=O	-2	30*	-7	x	6	-16
O=C(O)CSc1cc(C(=O)c2cc(F)ccc2O)cn2c(=O)c3c(-c4ccccc4)csc3nc12	0	33*	-83	9	4	6
CCOC(=O)C1CCCN(C2=C(NS(=O)(=O)c3ccc(Br)cc3)C(=O)c3ccccc3C2=O)C1 (stereo unspecified)	2	76*	-55	25	10	13
O=C(OCCN1CCN(C2CN(Cc3cn(Cc4ccccc4F)nn3)S(=O)(=O)C2)CC1)c1cc2ccccc2o1 (stereo unspecified)	x	-1	x	x	x	x
SMILES	UGM FP inh	CCHF vOTU inh-1	Rv3671c protease	RecA splice inh	Mtb bLac sens	CCHF vOTU inh-2
COC(=O)[C@]12C[C@H](CC(=O)NCc3ccccc3)C(=O)N(Cc3ccc4c(c3)OCO4)C1=C[C@H](C(C)(C)C)O[C@@H]2C	x	26	x	x	x	x
CC1=C(C(=O)N(C)C)CC(CC(=O)NCc2cccc3ccccc23)C(=O)N1CCCN1CCCC1=O (stereo unspecified)	x	36*	x	x	x	-22
NC(=S)N=Nc1c(O)[nH]c2ccc(F)cc12	3	13	3	-2	4	x
Cc1ccc(-c2c(C(=O)NC3CCCC3)oc(=O)c3ccccc23)cc1	x	13	x	x	x	x
Cc1ccccc1NC(=O)N(C)[C@H]1C[C@H]2c3[nH]c4c(-c5ccccc5)cccc4c3CCN2C[C@H]1[C@H](C)O	x	4	x	x	x	x
Cc1cc(C)nc(SCC(=O)N(C)CC(=O)Nc2ccccc2Br)n1	-1	3	0	0	-9	x
O=C(/C(C=Nc1ccc(F)cc1)=C(/O)c1ccco1)C(F)(F)F	-1	33*	-5	-1	-4	-6
CCC(CO)NC(=O)C1C=C2c3cccc4[nH]cc(c34)CC2N(C)C1 (stereo unspecified)	2	-12	-1	21	-2	x
S=c1[nH]nc(C2CCCCC2)n1/N=C/C=C/c1ccccc1	2	32*	-2	3	2	8
CN(C(=O)CSc1nccc(=O)[nH]1)C1CCCCC1	3	38*	5	x	-2	-14
CC(C)NC1=C(Cl)C(=O)c2ccccc2C1=O	-1	59*	-7	16	-3	60*
CC(C)C1S/C(=N/N=C/c2cccs2)NC1=O (stereo unspecified)	1	35*	4	-1	45	-8
CC1=C(/C=C/C(C)=C/C=C/C(C)=C/C(=O)Nc2ccc(O)cc2)C(C)(C)CCC1	2	34*!	11	x	100	6
Cc1ccc(C2(c3ccc(C)cc3)CC2C(=O)Nc2ccc([N+](=O)[O-])cc2O)cc1 (stereo unspecified)	1	34*	-60	16	98	-5
CN1c2ccccc2C(C)(C)C12C=Nc1c(cc(N3CCOCC3)c3ccccc13)O2 (stereo unspecified)	x	102*	x	46*	x	-16
COC(=O)C1=C(c2ccc(OC(F)(F)F)cc2)C[C@@H]2CC[C@H]1N2C(=O)NCCOc1ccccc1	-1	30*	2	x	-4	10
CCCCCCCCN1C(=O)[C@H](CC(=O)N2CCN(C(=O)c3ccco3)CC2)C[C@@]2(C(=O)OC)CCCCC=C12	x	30*	x	x	x	-2
CCOC(=O)/C=C(\C)Sc1cc(O)c2ccccc2c1O	x	111*	x	x	x	98*
COC(=O)c1cc(C(c2ccccc2O)C2CCCO2)n2cccc(C(C)(C)C)c12 (stereo unspecified)	x	-43	x	x	x	x
CCC(=O)Nc1ccccc1	-3	-2	-5	-1	-5	x
C(=N\Nc1nc(-c2ccccc2)cs1)/c1ccco1	-1	31*	8	12	98	-11
COc1cccc(/C=C2\CC3(OC(=O)c4cccc(F)c4)CCCN2C3)c1 (stereo unspecified)	x	4	x	x	x	x
COC(=O)[C@]12C[C@H](CC(=O)NCCC(C)C)C(=O)N(Cc3cccc4ccccc34)C1=C[C@H](C1CCCC1)O[C@@H]2C	x	20	x	x	x	x

Bioassay records as filed in PubChem.
